High-throughput results (PubChem)
An excerpt weighted towards active compounds, which were near 2.3% of everything screened.
Calb FLC – affects C. albicans growth with fluconazole | C. albicans CaCi-2 (fluconazole-resistant clinical isolate) + fluconazole, Alamar Blue growth, 48 h | growth inhibition, % (test concentration not listed) | 300,000 compounds, 0.57% hits | AID 1979;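 active = growth inhibition above about 58% in most replicates, limit read from the data, passing the limit was not always enough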;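 also: all wells also contain fluconazole at 8 µg/ml as a sub-toxic cotreatment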
Rin1-Abl PPI inh – blocks binding of human Rin1 to Abl; P00519+Q13671; TR-FRET Rin1/Abl binding, biochemical; inhibition, % at 7.35 µM; 360,000 compounds, 0.4% hits; AID 588664; in the data active = inhibition above about 5%, passing the limit was not always enough
Rpn11 inh – Rpn11 (human) deubiquitinase inhibition; human 26S proteasome, Ub4-pepOG fluorescence polarization; 20S core pre-blocked with epoxomicin; inhibition, % at 20 µM; 360,000 compounds, 0.59% hits; O00487;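 active = inhibition at 20 µM, scaled to each plate's controls, above about 33%, limit read from the data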
IDE cell activ – activators of human insulin-degrading enzyme in cells. P14735. 340,000 compounds, 0.073% hits. AID 493087. HEK cells, FAbeta-B cleavage, fluorescence polarization; 0% vehicle, 100% cell-free pure enzyme wells. activation, % at 5.96 µM;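 active = activation above the mean of all tested compounds plus 3 SD, set per screening campaign, cut at about 17% in these data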
IDE inh – inhibits human insulin-degrading enzyme in HEK cells | P14735 | FAbetaB cleavage, fluorescence polarization | inhibition, % at 5.59 µM | 320,000 compounds, 0.41% hits;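 active = percent inhibition above the average of all tested compounds plus 3 SD, set per screening campaign, cut at about 16% in these data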;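 also: IDE supplied by intact live HEK cells; FP after avidin binding of uncleaved biotin substrate so inhibition keeps polarization high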
TPT1 inh – inhibitors of Candida albicans tRNA 2'-phosphotransferase TPT1; recombinant caTPT1, FP RNA substrate dephosphorylation; inhibition, % at 5 µM; 300,000 compounds, 0.81% hits;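 active = inhibition above the mean of all tested compounds plus 3 SD, set per screening campaign, cut at about 24% in these data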
Rpn11 inh conf – confirmation of human proteasome Rpn11 inhibitors | shares compounds with Rpn11 inh | inhibition, % at 20 µM | purified human 26S proteasome, Ub4-pepOG fluorescence polarization; proteasome pretreated with epoxomicin | 1,900 compounds, 29% hits
MMP-2 counter – MMP-2 (human) inhibition counter-screen; shares compounds with Rpn11 inh; recombinant MMP-2, FRET peptide cleavage fluorescence; inhibition, % at 20 µM; 1,900 compounds, 4% hits;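 also: human MMP-2 activated beforehand with APMA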
Thrombin FP – blocks bovine thrombin, flagging nonselective RPN11 hits; shares compounds with Rpn11 inh; bovine thrombin cleavage of Ub4-pepOG, fluorescence polarization; 1,900 compounds, 13% hits; inhibition, % at 20 µM;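 active = mean inhibition at least 40% at 20 µM, or signal 3 deviations below plate average, so some actives read negative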
Hits are given with their value. Rule as the data show it, unless noted: active = inhibition above about 40%; inactive = the rest.

For Cc1ccc(CNc2oc(-c3ccco3)nc2S(=O)(=O)c2ccccc2)cc1 the results were Calb FLC inactive, Rin1-Abl PPI inh inactive, Rpn11 inh 80, IDE cell activ inactive, IDE inh inactive, TPT1 inh inactive, Rpn11 inh conf inactive, MMP-2 counter inactive and Thrombin FP inactive.
For CCC(C)Sc1cc(C(F)(F)F)c(C(=O)Nc2ccc(Cl)cc2)cn1 (stereo not drawn) the results were Calb FLC inactive, Rin1-Abl PPI inh inactive, Rpn11 inh inactive, IDE cell activ inactive, IDE inh inactive and TPT1 inh inactive.
`COc1cc(/C=N/OCC(=O)Nc2cc(C)cc(C)c2)ccc1OCc1ccc(Cl)cc1` gave Calb FLC inactive, Rin1-Abl PPI inh inactive, Rpn11 inh 42, IDE cell activ inactive, IDE inh inactive, TPT1 inh inactive, Rpn11 inh conf inactive, MMP-2 counter inactive and Thrombin FP inactive.
Screening COc1cccc(S(=O)(=O)N(C)C[C@@H]2OCc3cnnn3CCCC(=O)N([C@@H](C)CO)C[C@@H]2C)c1 returned Rin1-Abl PPI inh inactive and Rpn11 inh inactive.
CN(Cc1cccc(C(F)(F)F)c1)C(=O)[C@H]1O[C@@H](n2ccc(N)nc2=O)[C@H](O)[C@@H]1O was read as Rin1-Abl PPI inh inactive and Rpn11 inh inactive.
CC(C)N1CCC(C)(C(=O)Nc2cccc3c2CCCC3)C1 (stereo not drawn) was read as Rin1-Abl PPI inh inactive and Rpn11 inh inactive.
Screening CC(=O)Nc1sc(C)c(C)c1C(=O)OCCOc1ccccc1 returned Calb FLC inactive, Rin1-Abl PPI inh inactive, Rpn11 inh 34, IDE cell activ inactive, IDE inh inactive, TPT1 inh inactive, Rpn11 inh conf inactive, MMP-2 counter inactive and Thrombin FP inactive.
Screening Cc1ccc(NC(=O)CCNS(=O)(=O)c2ccc3[nH]c(=O)oc3c2)cc1F returned Calb FLC inactive, Rin1-Abl PPI inh inactive, Rpn11 inh inactive, IDE cell activ inactive, IDE inh inactive and TPT1 inh inactive.
Screening O=C(O)c1ccc(N2CCCCCC2)c(N2C(=O)c3ccccc3C2=O)c1 returned Calb FLC inactive, Rin1-Abl PPI inh inactive, Rpn11 inh inactive, IDE cell activ inactive, IDE inh inactive and TPT1 inh inactive.
CN(C)CCN(C(=O)/C=C/c1cccs1)c1nc2c(F)cc(F)cc2s1 was read as Calb FLC inactive, Rin1-Abl PPI inh inactive, Rpn11 inh 72.6, IDE cell activ inactive, IDE inh inactive, TPT1 inh inactive, Rpn11 inh conf inactive, MMP-2 counter inactive and Thrombin FP inactive.
CCC(OC(=O)c1ccco1)C(=O)NCc1ccco1 (stereo not drawn) was read as Calb FLC inactive, Rin1-Abl PPI inh inactive, Rpn11 inh 128.5, IDE cell activ inactive, IDE inh inactive, TPT1 inh inactive, Rpn11 inh conf inactive, MMP-2 counter inactive and Thrombin FP inactive.
For Cc1ccc(C(=O)N/C(=C\c2ccc(-c3cc(Cl)ccc3Cl)o2)C(=O)NCc2cccnc2)cc1 the results were Calb FLC inactive, Rin1-Abl PPI inh inactive, Rpn11 inh 51, IDE cell activ inactive, IDE inh inactive, TPT1 inh inactive, Rpn11 inh conf inactive, MMP-2 counter inactive and Thrombin FP inactive.
Screening O=C(Nc1ccnc(=O)[nH]1)c1sc2ccccc2c1Cl returned Calb FLC inactive, Rin1-Abl PPI inh inactive, Rpn11 inh 40.7, IDE cell activ inactive, IDE inh inactive, TPT1 inh inactive, Rpn11 inh conf inactive, MMP-2 counter inactive and Thrombin FP inactive.
`C=CCOc1ccc(/C=C2\C(=N)N3N=C(S(=O)(=O)CC)SC3=NC2=O)cc1OC` gave Calb FLC inactive, Rin1-Abl PPI inh inactive, Rpn11 inh inactive, IDE cell activ inactive, IDE inh inactive and TPT1 inh inactive.
Screening Cn1c(Cn2c(=O)sc3ccccc32)nnc1SCC(=O)N1CCOCC1 returned Calb FLC inactive, Rin1-Abl PPI inh inactive, Rpn11 inh inactive, IDE cell activ inactive, IDE inh inactive and TPT1 inh inactive.
